Data taken from PubChem BioAssay (NCI).
Compounds without any hit were thinned out: in the full panel of roughly 79,000, 15% have a hit. Active and inactive are the calls of the source. No stated cut-off is given here; in the data, active means growth inhibition above about 70%; inactive means the rest.

Key:
[1] = NCI Yeast Anticancer Drug Screen. Data for the rad50 strain (AID 155);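 further: 0% = growth of vehicle-only cultures of the same strain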; conditions: S. cerevisiae rad50 strain growth inhibition; at 50.0 µM; stronger effect = higher value
In short: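 Yeast carrying a defined DNA repair defect were exposed to test compounds, and growth was compared with vehicle-treated controls to give percent inhibition.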

[2] = NCI Yeast Anticancer Drug Screen. Data for the mec2-1 strain (AID 157); conditions: S. cerevisiae mec2-1 strain, at 50.0 µM, stronger effect = higher value
In short: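 Each compound was tested on mec2-1 yeast, a strain altered in DNA damage repair or cell cycle control. Growth inhibition is reported relative to vehicle.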

[3] = NCI Yeast Anticancer Drug Screen. Data for the sgs1 mgt1 strain (AID 161);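 further: 0% = growth of cultures given vehicle only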; conditions: S. cerevisiae sgs1 mgt1 strain, at 50.0 µM, stronger effect = higher value
In short: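 Read-out: growth inhibition vs vehicle controls. Cells: mutant yeast strain deficient in DNA damage repair.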

[4] = NCI Yeast Anticancer Drug Screen. Data for the cln2 rad14 strain (AID 165);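 further: 0% = growth equal to vehicle treated cultures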; conditions: S. cerevisiae cln2 rad14 strain, at 50.0 µM, stronger effect = higher value
In short: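 Test compounds were added to cln2 rad14 yeast cultures; inhibition of growth was then determined by comparison with vehicle treatment.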

[5] = NCI Yeast Anticancer Drug Screen. Data for the bub3 strain (AID 167); conditions: S. cerevisiae bub3 mutant strain, at 50.0 µM, stronger effect = higher value
In short: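 Compounds were applied to a genetically altered yeast strain carrying a cell-cycle control defect. Growth inhibition was scored against vehicle-treated controls.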

[6] = NCI Yeast Anticancer Drug Screen. Data for the mlh1 rad18 strain (AID 175); conditions: S. cerevisiae mlh1 rad18 strain growth inhibition; at 50.0 µM; stronger effect = higher value
In short: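 Inhibition values reflect reduced growth of mutant yeast versus vehicle-treated controls following compound exposure; the mutations affect DNA damage repair.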

Measured: growth inhibition

CC(C)N(C(C)C)P(OCCC#N)OC1CC(n2cnc3c(=O)[nH]cnc32)OC1COC(=O)NCCCCCCNC(=O)OC(C)(C)c1ccc(-c2ccccc2)cc1 (stereo unspecified)
inactive: [1] -11.2% | [2] -26.4% | [3] -27% | [4] 10% | [5] 12.8% | [6] -18.4%

CO[C@@]12[C@@H]3N[C@@H]3CN1C1=C(C(=O)C(NCCC#N)=C(C)C1=O)[C@@H]2COC(N)=O
inactive: [1] -15.8% | [2] 13.2% | [3] -13.1% | [4] 10.6% | [5] -5.3% | [6] 55.6%

NC(=O)c1cc([N+](=O)[O-])c([N+](=O)[O-])cc1N(CCCl)CCCl
inactive: [1] 14.4% | [2] 8.95% | [3] 27.2% | [4] 0.4% | [5] -3.8% | [6] 13.3%

CC1(C)OC2COC(CN=[N+]=[N-])C2O1 (stereo unspecified)
inactive: [1] 14.4% | [2] 8.65% | [3] 0.9% | [4] -0.8% | [5] 3% | [6] -3.75%

CCCCCCCCCCCCCCCC[As](CCCCCCCCCCCCCCCC)SC1OC(COC(C)=O)C(OC(C)=O)C(OC(C)=O)C1OC(C)=O (stereo unspecified)
inactive: [1] 6.55% | [2] 3.55% | [3] 19.9% | [4] -4.7% | [5] 1.5% | [6] 3.55%

CCOC(=O)c1ccccc1C(=O)OCC
inactive: [1] 6.25% | [2] -2.65% | [3] -9.6% | [4] 6.1% | [5] -0.05% | [6] 10.9%

CC1=CC(=Nc2ccc(N(CCCl)CCCl)cc2)C=C(C)C1=O
inactive: [1] 3.2% | [2] -16.6% | [3] 12.2% | [4] 13.8% | [5] 8.15% | [6] 37.1%

CN1CCN(c2cc3nsnc3c3nsnc23)CC1
inactive: [1] 0.3% | [2] -7.3% | [3] -15.1% | [4] 8.6% | [5] -12.7% | [6] 18.1%

C/C=C/C(=O)[O-].C/C=C/C(=O)[O-].N.N.N.N.[Co+3].[O-][Cl+3]([O-])([O-])[O-]
inactive: [1] 0.2% | [2] -2.7% | [3] -7.2% | [4] 25.1% | [5] 7.3% | [6] -3.5%

NC(=O)NC(O)C(Cl)(Cl)Cl (stereo unspecified)
inactive: [1] -12.1% | [2] -33.9% | [3] -24.9% | [4] -42% | [5] -32.6% | [6] -29.4%

[Se]=[Mo]=[Se]
inactive: [1] -10.2% | [2] -8.3% | [3] -29.9% | [4] -18% | [5] -7.05% | [6] -33.9%

O=P(O)(O)CCP(=O)(O)O
inactive: [1] -14.5% | [2] 17.9% | [3] -13.4% | [4] 21.8% | [5] -13.7% | [6] -13.7%

COC1=CC=C2[C@@H]3Cc4ccc(OC)c5c4[C@]2(CCN3CCCl)C1O5 (stereo partly specified)
inactive: [1] 27% | [2] -5.35% | [3] 4.75% | [4] 8.2% | [5] 6.85% | [6] 10.6%

O=c1ccc(=O)[nH][nH]1.[Mn]
inactive: [1] 2.05% | [2] 4.5% | [3] -13.6% | [4] 17.1% | [5] 7.2% | [6] -1.7%

Clc1ccc(C(c2ccc(Cl)cc2)c2ccccn2)cc1
active: [1] 98.5% | [2] 98.3% | [3] 98.5% | [4] 97.8% | [5] 98.3% | [6] 98.4%

F[C](F)(F)[Hg][c]1ccccc1
active: [1] 99.3% | [2] 99.7% | [3] 99.5% | [4] 98.8% | [5] 99.5% | [6] 99.3%

NC1CC(O)C(O)CC1c1ccc2c(c1)OCO2 (stereo unspecified)
inactive: [1] -26.5% | [2] -4.45% | [3] -15.9% | [4] -13.9% | [5] 6.9% | [6] -17.2%

O=C(Cl)c1ccc[nH]1
inactive: [1] -0.95% | [2] -13.9% | [3] -13.7% | [4] 21.1% | [5] -25.6% | [6] -0.15%

ICc1nc2ccccc2[nH]1
inactive: [1] 15.6% | [2] -3.6% | [3] 3.65% | [4] -1.75% | [5] -14.5% | [6] 6.1%

COc1ccc2c(=O)c3ccccc3oc2c1CN(CCCl)CCCl
inactive: [1] 19.9% | [2] 16.4% | [3] -5.2% | [4] 13.2% | [5] -3.1% | [6] -8.25%

CCCCCCCCCCCCCC(=O)O.[Pb]
inactive: [1] -4.8% | [2] 7.35% | [3] -5.9% | [4] -0.65% | [5] -12.7% | [6] 5%

S=P1(c2ccccc2)C=C(N2CCCC2)CC1 (stereo unspecified)
inactive: [1] 20.4% | [2] 20.2% | [3] 16.6% | [4] 1.7% | [5] 11.7% | [6] 20.4%

CC(=O)[CH-]C(C)=O.O=[N+]([O-])O.[NH-]C1CCCCC1[NH-].[Pt+4] (stereo unspecified)
active: [1] 97.2% | [2] 98.5% | [3] 94.3% | [4] 98% | [5] 98.8% | [6] 94.8%

COc1ccc(N2C(=O)C3C4c5ccccc5C(C3C2=O)[n+]2ccccc24)cc1 (stereo unspecified)
inactive: [1] 27.2% | [2] -14.1% | [3] 9.7% | [4] -49.5% | [5] -0.45% | [6] 10.6%

C/C(=N\NS(=O)(=O)c1ccc(C)cc1)C(CN(C)C)C(c1ccccc1)c1c(O)c2ccccc2oc1=O (stereo unspecified)
inactive: [1] 59.9% | [2] 42.2% | [3] 65.2% | [4] 52.9% | [5] 54.7% | [6] 51.9%

CCCCOC(N)=O
inactive: [1] -34.6% | [2] -11.6% | [3] 29.4% | [4] -19.9% | [5] 0.1% | [6] 0.3%

C[P+]1(C)CCCCC1
inactive: [1] 7.15% | [2] 12.8% | [3] 0.35% | [4] -2.7% | [5] -8.85% | [6] -17.1%

COc1ccccc1P(=S)(c1ccccc1)c1ccccc1
inactive: [1] 31% | [2] 24.3% | [3] 17.6% | [4] 38% | [5] 27.2% | [6] 24.2%

NC(Cc1ccccc1)c1nn[nH]n1 (stereo unspecified)
inactive: [1] -10.2% | [2] -19.1% | [3] -35.6% | [4] -40.6% | [5] -17.4% | [6] -19.3%

FC(F)(F)c1ccc(Cl)c(NC2=NCCCS2)c1
inactive: [1] -7.85% | [2] -0.35% | [3] 2.15% | [4] 2.05% | [5] 0.4% | [6] -3.6%

O=C1NC(=S)NC(=O)C1=Cc1ccco1
inactive: [1] -4.55% | [2] -19.9% | [3] -17% | [4] 27.6% | [5] -11.2% | [6] -19.6%

O=C(Nc1ccc(S(=O)(=O)F)cc1)/C(=C\c1ccc([N+](=O)[O-])cc1)c1cccc(Cl)c1
inactive: [1] 12.4% | [2] 4.3% | [3] -18.2% | [4] 31.4% | [5] -0.7% | [6] 11.1%

CNC(=O)CCl
inactive: [1] 5.65% | [2] 3.4% | [3] -0.45% | [4] -7.15% | [5] -0.75% | [6] 6.4%

Oc1c(Cl)cccc1Cl
inactive: [1] -22.4% | [2] -51.9% | [3] -63% | [4] -1.6% | [5] -55.1% | [6] 3.4%

N#CCc1ccc(O)cc1
inactive: [1] 1.25% | [2] 6.75% | [3] -20.8% | [4] -5.1% | [5] -4.7% | [6] 14%

O=C(O)C(F)(F)C(F)(Cl)C(F)(F)C(F)(Cl)C(F)(F)Cl (stereo unspecified) (tested in a mixture with another compound)
inactive: [1] -7.65% | [2] -12.8% | [3] -12.7% | [4] -28.2% | [5] 1.1% | [6] -6.2%

COC(=O)C1(F)C(=O)NC(=O)NC1O (stereo unspecified)
inactive: [1] -4.6% | [2] -2.75% | [3] 3.5% | [4] 14.7% | [5] 0.85% | [6] 2.25%

CNC(=O)O/N=C(\CN=[N+]=[N-])C(C)(C)C
inactive: [1] 4.6% | [2] 3.55% | [3] -1.4% | [4] 0% | [5] -19.6% | [6] -20.5%

O=[N+]([O-])c1cc(S(=O)(=O)F)cc(Cl)c1O
inactive: [1] -10.2% | [2] 1.6% | [3] 2.25% | [4] -3.7% | [5] -2.75% | [6] 8.45%

Cc1cc(NC(=O)CCc2ccc(N)cc2)ccc1S(=O)(=O)F
active: [1] 89.5% | [2] 94.9% | [3] 96.5% | [4] 81.8% | [5] 95% | [6] 95.2%

NCC(O)CSP(=O)(O)O (stereo unspecified)
inactive: [1] -10.9% | [2] -9.85% | [3] -18.9% | [4] 24.5% | [5] -3.8% | [6] -0.6%
